# According to PubChem BioAssay AID588850 (Sanford-Burnham Center for Chemical Genomics, 2011):
# “And” between values parts separate entries of the source, which are not always exact repeats. Equal entries are not always repeated. Out of some 360,000 compounds screened, about 3,100 (0.86%) were called active.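 Rule for the calls: active = at least 50% inhibition at 5 µM, scaled per plate between neutral and stimulator controls; inactive = the rest.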 Shown is part of a subset that was picked to be rich in actives.
# Assay: NF-kB reporter blockers in CF airway cells – cell-based, GFP fluorescence, uHTS, primary screen (AID 588850);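 note: PAF is a Pseudomonas aeruginosa culture filtrate used as stimulus; plate controls were PAF-stimulated DMSO wells for no effect and unstimulated DMSO wells for full effect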
# Conditions: KKLEB NF-kB-GFP reporter, PAF-induced, GFP fluorescence overnight; at 5 µM; stronger effect = higher value
row,Compound,inhibition
1,O=C(O)Cc1ccc(NCc2ccccc2Cl)cc1,-14.4% (inactive)
2,O=C(NNC(=O)c1ccc(-n2cncn2)c([N+](=O)[O-])c1)c1ccccc1,14.4% (inactive)
3,CN1CCCN(C(=O)C2CCCCC2)CC1,-5.1% (inactive)
4,N#CCCn1ncc2ccccc21,-11.2% (inactive)
5,CC(C)Cn1cnc2c1c(=O)n(CC(O)c1ccccc1)c(=O)n2CC(C)C (stereo not given),9% (inactive)
6,Cc1ccc(NC(=O)Nc2nnc(-c3ccncc3)s2)cc1,68% (active)
7,O=C(c1cc(COc2c(F)cccc2F)on1)N1CCSCC1,19% (inactive)
8,O=c1c2c(ncn1Cc1ccccc1)nc1n2CCC1,1.3% (inactive)
9,COc1cc(OC)cc(C(=O)Nc2ccc(-c3nc4ccccc4o3)c(O)c2)c1,-44.7% (inactive)
10,Cc1cccc(C)c1Cn1c(C)c(C(=O)NCc2cccc(Cl)c2)sc1=O,10.9% (inactive)
11,COC(=O)c1ccc(C(=O)OC)c(NC(=S)N2CCN(c3cc(Cl)ccc3C)CC2)c1,0.4% (inactive)
12,CC1CN(c2cc(=O)n(-c3cccc(Br)c3)c(=O)[nH]2)CC(C)O1 (stereo not given),-24.9% (inactive)
13,O=C(Nc1ccc(Br)c2cccnc12)c1ccc(Cn2cc([N+](=O)[O-])cn2)o1,14.3% (inactive)
14,O=C(CSc1nc(C2CC2)nc2ccccc12)Nc1cccc(O)c1,50.1% (active)
15,S=c1[nH]c2ccccc2c2ccccc12,-8.9% (inactive)
16,CCOC(=O)C1=CC[C@@H](c2ccncc2)N(S(=O)(=O)c2ccc(C)cc2)C1,2.5% (inactive)
17,COc1ccc(-c2ccc(CN3C(CC(C)C)C(=O)N(Cc4cn(CC5CCCCC5)nn4)CCS3(=O)=O)cc2)cc1 (stereo not given),41.4% (inactive)
18,O=C(NC1CCN(C(=S)NCc2ccco2)CC1)c1ccc(F)cc1,-0.1% (inactive)
19,COc1cc(NC(=O)c2[nH]cnc2C(N)=O)cc(C(=O)Nc2cccc(C(F)(F)F)c2)c1,53.2% (active)
20,CC1(C(=O)O)CCCN(C(=O)/C=C/c2ccccc2)C1 (stereo not given),-1.6% (inactive)

row,Compound,inhibition
1,O=C(Nc1cccc([N+](=O)[O-])c1)N1CCc2ccccc2C1,21.9% (inactive)
2,CCCc1nc2c(c(=O)c3ccccc3n2C)c(=O)n1C1CCCCCC1,55.9% (active)
3,COc1ccc(CCNC(=O)CN(c2ccccc2)S(C)(=O)=O)cc1OC,-0.3% (inactive)
4,O=C1Nc2ccccc2/C1=C/c1ccnc2ccccc12,50.5% (active)
5,NC(=O)c1nsc(C(=O)N(CC(=O)NCc2ccc(F)cc2)Cc2ccco2)c1N,6.2% (inactive)
6,CC(NS(=O)(=O)c1ccccc1)c1n[nH]c(=S)n1-c1ccccc1 (stereo not given),-11.4% (inactive)
7,Cc1ccc(C(=O)N2CCN(S(=O)(=O)N3CCOCC3)CC2)cc1,15.9% (inactive)
8,Cc1ccc(Cn2c(C)c(C(=O)NCc3ccccc3C(F)(F)F)sc2=O)cc1,-26.2% (inactive)
9,CCOc1ccc(NC(=O)CSc2ncnc3c2sc2ccccc23)cc1,5.6% (inactive)
10,C=C1C(=O)[C@]23C[C@H]1CCC2[C@@]1(C)C(C[C@@H]3O)[C@](C)(C(=O)O)CC[C@@H]1O (stereo not given in full),82.6% (active)
11,CC(C)=CCN1CCN(CCCc2ccccc2)CC1CCO (stereo not given),1.3% (inactive)
12,Cc1nc(N2CCC(C)CC2)c2c(C)c(C(=O)Nc3cc(F)ccc3C)sc2n1,27.1% (inactive)
13,CC(C)Cc1oc(C(=O)O)cc1CN,0.9% (inactive)
14,C=CCn1c(C2CC(=O)N(c3ccc(C)cc3)C2)nc2ccccc21 (stereo not given),-16.5% (inactive)
15,O=C(Nc1nnc(S(=O)(=O)N2CCCCCC2)s1)c1cccc(Br)c1,57% (active)
16,COc1ccc(S(=O)(=O)/N=C2\C=C(NS(=O)(=O)c3ccccc3)C(=O)c3ccccc32)cc1,45% (inactive)
17,O=[N+]([O-])c1ccc(Oc2ccc(F)cc2Br)c2ccncc12,65% (active)
18,COc1cccc(NCCC(=O)c2cccc([N+](=O)[O-])c2)c1,-10.5% (inactive)
19,COc1cccc2c1C(=O)c1c(O)c3c(c(O)c1C2=O)CC(O)(C(C)=NNC(=O)c1ccc(Cl)c(Cl)c1)CC3OC1CC(N)C(O)C(C)O1 (stereo not given),81.2% (active)
20,COc1cccc(/C=N/Nc2cc(C)nc(-c3ccccc3O)n2)c1O,89.8% (active)

row,Compound,inhibition
1,Cc1ccc(NC(=O)[C@H](Cc2ccccc2)NC(=O)CC[C@H]2O[C@@H](n3ccc(=O)[nH]c3=O)[C@H](O)[C@@H]2O)cc1C,-33.7% (inactive)
2,Cn1c(=O)c2c(n(Cc3ccccc3)c1=O)NC(=O)C2CC(=O)N1CCc2ccccc2C1 (stereo not given),18% (inactive)
3,COc1cncc(-c2cnc3sc(NCCc4ccccn4)nn23)c1,74.1% (active)
4,CC(C[N+](C)(C)C)OC(N)=O (stereo not given),3.2% (inactive)
5,C[C@H]1CC[C@]2(O[C@@H](CCO)C[C@@H](O)[C@@H]2O)O1,-22.2% (inactive)
6,Cc1cccc(NC(=O)Cn2cc(C(=O)c3ccco3)c3ccccc32)c1,-7.8% (inactive)
7,COCCCNC(=O)c1ccc(-c2c(C)noc2C)c2ccoc12,-59% (inactive)
8,C[C@]12C=CC(=O)C=C1CC[C@@H]1[C@@H]2C(=O)C[C@@]2(C)[C@H]1CC[C@]2(O)C(=O)CO,21.5% (inactive) and 6.7% (inactive)
9,COc1cc(C(=O)N/C(=C\c2cn(C)c3ccccc23)C(=O)N2CCOCC2)cc(OC)c1OC,-23.4% (inactive)
10,COc1ccc(CC(=O)N[C@@H]2c3cc(OC)c(OC)cc3C[C@H]2OCc2ccccc2)cc1,-5.1% (inactive)
11,CCC(C)[C@H]1COCCS(=O)(=O)N1Cc1ccc(C)cc1 (stereo not given in full),-9.6% (inactive)
12,CCN1CCC2(CC1)N=C(c1ccc(F)cc1)C(=S)N2C(=O)c1ccc(C)cc1,18% (inactive)
13,COc1cc2c3c(c1)/C(=C1/SC(=S)NC1=O)C(=O)N3C(C)(C)C=C2C,50.7% (active)
14,ONC(=Nc1ccc(Cl)cc1)c1ccccc1Cl,9.7% (inactive)
15,Cc1ccc2c(c1)N(CC(=O)N1CCCc3ccccc31)C(=O)C(C)O2 (stereo not given),7.2% (inactive)
16,O=C1/C(=C\c2ccccc2Cl)SC(=S)N1CCC(=O)N1CCCc2ccccc21,8.4% (inactive)
17,COc1ccc(NC(=O)COC(=O)C2COc3ccccc3O2)cc1 (stereo not given),4.2% (inactive)
18,Cc1ccc(SCC(=O)c2cc(C)c(OC(=S)N(C)C)c(C)c2)cc1,0% (inactive)
19,NS(=O)(=O)c1cc2c(cc1Cl)NC(C(Cl)Cl)NS2(=O)=O (stereo not given),22% (inactive)
20,CCOC(=O)/C(=C\c1ccc([N+](=O)[O-])cc1)C(=O)c1cc(C(C)=O)c(Nc2ccccc2)s1,18.8% (inactive)
